For part of these data: Results with a measured potency or affinity are listed apart. The source made the active and inactive calls.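 How the source made its calls, unless noted: active means compound raising the membrane signal above positive-control mean plus 3 SD in both repeats, and a primary screen hit; inactive means the rest.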
Tests used:
[1] = test system: TRPC4 beta (transient receptor potential cation channel C4), mouse; assay: TRPC4 cation channel opening, retest – cell-based, Fluo4 calcium, HEK293 TRPC4beta/mu-opioid, duplicates, 10 µM, confirmation (AID 2426;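 active means fluorescence ratio normalized to control raised more than 50% in primary screen plus both repeat runs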); conditions: Fluo4 calcium fluorescence, at 10 µM; hits give high values
[2] = test system: transient receptor potential cation channel C4 beta (TRPC4), mouse; assay: TRPC4 cation channel opening, second retest – cell-based, second round, Fluo4, HEK293 TRPC4beta/mu-opioid, 1 µM, confirmation (AID 2461;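 active means primary screen active and over 50% activation in each of two duplicate runs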); conditions: Fluo4 calcium fluorescence, at 1 µM; hits give high values
[3] = test system: TRPC4 (transient receptor potential cation channel C4 beta), mouse; assay: potentiation of DAMGO EC20 TRPC4 response – cell-based, second round, Fluo-4, HEK293 TRPC4beta/mu-opioid, 1 µM, confirmation (AID 2554;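 active means primary screen hit whose fluorescence ratio, in both repeats, exceeds the weak agonist control mean by 3 SD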); conditions: DAMGO EC20, Fluo-4 calcium flux, at 1 µM; hits give high values
[4] = test system: TRPC4 beta (transient receptor potential cation channel C4), mouse; assay: potentiation of DAMGO EC20 TRPC4 response – cell-based, Fluo-4, HEK293 TRPC4beta/mu-opioid, confirmation (AID 2555;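 active means primary screen hit whose calcium fluorescence ratio, in both repeats, exceeds the weak agonist control mean by 3 SD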); conditions: DAMGO EC20, Fluo-4 calcium flux, at 10 µM; hits give high values
[5] = target: Short transient receptor potential channel 4 (Mus musculus) (UniProt Q9QUQ5); assay: blockers of DAMGO-evoked TRPC4 calcium flux – cell-based, Fluo4, HEK293 TRPC4beta/mu-opioid, confirmation (AID 2636;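 active means calcium signal cut by more than 3 SD below the full-agonist control yet still positive, in both repeats and the earlier primary screen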); conditions: at 10 µM; hits give high values
[6] = target: Short transient receptor potential channel 4 (Mus musculus) (UniProt Q9QUQ5); assay: blockers of DAMGO-evoked TRPC4 calcium flux – cell-based, second round, Fluo4, HEK293 TRPC4beta/mu-opioid, 1 µM, confirmation (AID 2637;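 active means calcium signal ratio cut to more than 3 SD under the fully stimulated control mean yet still positive, in both repeats and the primary screen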;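 on inhibition: percent of integrated ratio relative to wells lacking test compound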); conditions: at 1 µM; hits give high values
[7] = target: Short transient receptor potential channel 4 (Mus musculus) (UniProt Q9QUQ5); assay: calcium entry via TRPC4 opening agents – cell-based, HEK293 TRPC4/mu-opioid, Fluo-4 calcium, dose response (AID 434937;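 active means primary screen activator hit with a dose response curve and TRPC4 channel activation at any tested dose; inactive means no activation, no dose response, or not a primary hit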)
[8] = target: Short transient receptor potential channel 4 (Mus musculus) (UniProt Q9QUQ5); assay: potentiation of DAMGO-evoked TRPC4 calcium signal – cell-based, HEK293 TRPC4/mu-opioid, Fluo-4 calcium, EC20 DAMGO, dose response (AID 434941;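 active means earlier screen potentiator hit that boosts the TRPC4 ion channel at some dose, with a dose response; inactive means no potentiation, no dose response, or not a prior hit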;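 further: calcium entry triggered by an EC20 dose of DAMGO at the co-expressed mu-opioid receptor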)
[9] = target: Short transient receptor potential channel 4 (Mus musculus) (UniProt Q9QUQ5); assay: block of DAMGO-driven TRPC4 calcium entry – cell-based, HEK293 TRPC4/mu-opioid, Fluo-4 calcium, dose response (AID 434942;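 active means primary screen inhibitor hit that blocks the TRPC4 channel at some tested dose, yielding a dose curve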)
[10] = target: Short transient receptor potential channel 6 (Mus musculus) (UniProt Q61143); assay: TRPC6 blockade by TRPC4 inhibitor hits – cell-based, HEK293, membrane potential dye, duplicate, selectivity assay for TRPC4 inhibitor project, confirmation (AID 434948;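 active means active in primary screen and both duplicates, each dropping signal beyond three positive-control SD with fluorescence still positive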); conditions: HEK293 TRPC6, membrane potential dye fluorescence, at 10 µM, stimulated with maximal-effect acetylcholine; hits give high values
[11] = target: Short transient receptor potential channel 6 (Mus musculus) (UniProt Q61143); assay: TRPC6 opening by TRPC4 activator hits – cell-based, HEK293, membrane potential dye, duplicate, selectivity assay for TRPC4 activator project, confirmation (AID 434950;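 active means membrane potential signal rise above negative control mean plus 3 SD in both duplicates, also active in the earlier TRPC4 screen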); conditions: HEK293 TRPC6, membrane potential fluorescence, at 10 µM; activation: hits give high values; outcome: activation
[12] = target: Short transient receptor potential channel 6 (Mus musculus) (UniProt Q61143); assay: positive modulators of mouse TRPC6 channel – HEK293 cells, membrane potential dye, duplicate, selectivity assay for TRPC4 potentiator project, confirmation (AID 434952); conditions: HEK293 TRPC6, membrane potential dye fluorescence, at 10 µM, maximal acetylcholine added after compound; hits give high values
[13] = target: Short transient receptor potential channel 4 (Mus musculus) (UniProt Q9QUQ5); assay: calcium flux activators in TRPC4/5HT1a cells, counter-screen for TRPC4 activator project, cell-based, second counter screen, HEK293 TRPC4/5HT1a, Fluo-4 (AID 434977;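 active means calcium signal rise above buffer-control mean plus 5 SD in both duplicates, and also a hit in the primary screen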); conditions: Fluo-4 calcium flux, at 10 µM; hits give high values
[14] = serotonin-gated TRPC4 signal block – cell-based, second counter screen, HEK293 TRPC4/5HT1a, Fluo-4, counter-screen for TRPC4 inhibitor project, confirmation (AID 434978;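 active means primary screen active whose calcium signal fell more than 3 SD beyond the full-serotonin control mean in both duplicate plates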;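 on outcome: serotonin given first at submaximal then at maximal dose after compound preincubation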); conditions: Fluo-4 calcium flux, at 10 µM, serotonin added to trigger calcium flux; hits give high values
[15] = test system: TRPC4 (mouse), co-expressed with 5HT1a in HEK293; assay: enhancement of serotonin-evoked TRPC4 response – cell-based, second counter screen, HEK293 TRPC4/5HT1a, Fluo-4, counter-screen for TRPC4 potentiator project, confirmation (AID 434979;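 active means signal rise over 3 SD above mean of control wells given weak agonist, in both repeats and first screen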); conditions: Fluo-4 calcium flux, at 10 µM, serotonin added at its EC20 dose; hits give high values
[16] = nonspecific calcium rise without TRPC4 – cell-based, HEK293 mu-opioid receptor line, counter-screen for TRPC4 activator project, confirmation (AID 449723;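 active means hit in primary screen, with calcium signal over 5 SD above buffer well mean in both duplicates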;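 further: counter screen cells carry the mu-opioid receptor alone and lack TRPC4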); conditions: HEK293 mu-opioid cells, Fluo-4 calcium fluorescence, at 10 µM; hits give high values
[17] = nonspecific potentiation of DAMGO calcium response – cell-based, HEK293 mu-opioid receptor line, counter-screen for TRPC4 allosteric potentiator project, confirmation (AID 449724;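 active means calcium signal rise more than 3 SD above the low-dose agonist control mean, in both duplicate plates and the primary screen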); conditions: HEK293 mu-opioid receptor cells, Fluo-4 calcium flux, at 10 µM, compound added before EC20 DAMGO stimulus; hits give high values

Chain of Short transient receptor potential channel 6 (Mus musculus) (Q61143 whole entry, looked up): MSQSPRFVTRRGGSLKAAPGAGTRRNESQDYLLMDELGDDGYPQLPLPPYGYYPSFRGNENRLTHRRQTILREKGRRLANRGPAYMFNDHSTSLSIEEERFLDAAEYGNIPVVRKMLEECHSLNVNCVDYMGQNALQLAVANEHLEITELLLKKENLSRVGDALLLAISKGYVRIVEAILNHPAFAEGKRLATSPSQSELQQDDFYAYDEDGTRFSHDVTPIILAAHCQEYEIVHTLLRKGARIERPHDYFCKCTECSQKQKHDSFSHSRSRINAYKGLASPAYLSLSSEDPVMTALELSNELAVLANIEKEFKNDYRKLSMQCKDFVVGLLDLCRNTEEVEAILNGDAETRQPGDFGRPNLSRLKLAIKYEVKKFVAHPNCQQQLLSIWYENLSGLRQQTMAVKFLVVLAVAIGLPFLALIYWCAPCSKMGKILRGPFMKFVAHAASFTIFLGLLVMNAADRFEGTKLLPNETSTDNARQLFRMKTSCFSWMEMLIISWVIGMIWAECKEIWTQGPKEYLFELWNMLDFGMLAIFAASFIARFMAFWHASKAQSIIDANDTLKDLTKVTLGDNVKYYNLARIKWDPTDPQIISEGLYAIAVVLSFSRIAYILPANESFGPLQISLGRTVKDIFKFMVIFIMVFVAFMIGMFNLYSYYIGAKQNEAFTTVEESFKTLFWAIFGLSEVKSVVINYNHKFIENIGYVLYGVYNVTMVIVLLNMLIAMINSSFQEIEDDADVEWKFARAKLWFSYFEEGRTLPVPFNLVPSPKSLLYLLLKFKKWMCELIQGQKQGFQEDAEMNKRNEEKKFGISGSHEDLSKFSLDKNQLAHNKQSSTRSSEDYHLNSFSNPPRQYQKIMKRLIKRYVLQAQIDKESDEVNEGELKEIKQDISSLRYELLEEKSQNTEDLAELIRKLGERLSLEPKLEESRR
Chain of Short transient receptor potential channel 4 (Mus musculus) (Q9QUQ5 whole entry, looked up): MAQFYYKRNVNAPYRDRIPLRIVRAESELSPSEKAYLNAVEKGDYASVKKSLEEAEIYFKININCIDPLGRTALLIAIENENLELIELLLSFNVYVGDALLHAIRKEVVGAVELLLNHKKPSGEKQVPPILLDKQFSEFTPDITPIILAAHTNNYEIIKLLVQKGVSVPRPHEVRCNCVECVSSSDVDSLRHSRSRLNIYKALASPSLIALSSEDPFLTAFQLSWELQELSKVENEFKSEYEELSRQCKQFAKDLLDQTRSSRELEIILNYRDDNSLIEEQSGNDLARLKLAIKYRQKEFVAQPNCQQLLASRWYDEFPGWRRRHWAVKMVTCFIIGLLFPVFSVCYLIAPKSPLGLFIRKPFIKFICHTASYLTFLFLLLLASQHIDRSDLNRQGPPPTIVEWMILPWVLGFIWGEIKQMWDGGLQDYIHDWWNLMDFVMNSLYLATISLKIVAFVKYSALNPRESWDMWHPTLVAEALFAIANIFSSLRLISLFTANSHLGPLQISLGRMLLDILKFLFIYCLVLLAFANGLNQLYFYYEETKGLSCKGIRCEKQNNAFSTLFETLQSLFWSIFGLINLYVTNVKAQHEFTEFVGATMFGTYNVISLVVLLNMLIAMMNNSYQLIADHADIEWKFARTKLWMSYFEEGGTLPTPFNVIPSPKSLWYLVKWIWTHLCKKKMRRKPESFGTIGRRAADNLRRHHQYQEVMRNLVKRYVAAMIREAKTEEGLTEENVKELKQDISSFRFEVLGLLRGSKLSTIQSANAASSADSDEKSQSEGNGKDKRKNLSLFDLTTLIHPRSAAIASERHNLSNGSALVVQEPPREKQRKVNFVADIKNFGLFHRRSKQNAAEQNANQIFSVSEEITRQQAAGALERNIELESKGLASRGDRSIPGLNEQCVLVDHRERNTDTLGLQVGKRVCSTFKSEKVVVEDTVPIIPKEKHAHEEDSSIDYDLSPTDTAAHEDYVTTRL

Cc1ccc(-n2c(N)cc(=O)nc2SCC(=O)N2CCN(c3ccccc3)CC2)cc1
inactive: outcome [1] | outcome [2] | outcome [3] | outcome [4] | outcome [5] | outcome [6] | outcome [7] | outcome [8] | outcome [9] | outcome [10] | outcome [11] | outcome [12] | outcome [13] | outcome [14] | outcome [15] | outcome [16] | outcome [17]

CN1CCN(c2ccc(S(=O)(=O)N3CCCCC3)cc2NC(=O)c2ccc(F)cc2F)CC1
active: potentiation [15] 14.3%
inactive: outcome [1] | outcome [2] | outcome [3] | outcome [4] | outcome [5] | outcome [6] | outcome [7] | outcome [8] | outcome [9] | outcome [10] | outcome [11] | outcome [12] | outcome [13] | outcome [14] | outcome [16] | outcome [17]

O=[N+]([O-])c1ccccc1CN1CCN(S(=O)(=O)c2ccccc2)CC1
active: potentiation [4] 11%
inactive: outcome [1] | outcome [2] | outcome [3] | outcome [5] | outcome [6] | outcome [7] | outcome [8] | outcome [9] | outcome [10] | outcome [11] | outcome [12] | outcome [13] | outcome [14] | outcome [15] | outcome [16] | outcome [17]

Cc1ccc(NC(=O)c2cc(N3C(=O)C=CC3=O)ccc2N2CCOCC2)cc1Cl
inactive: outcome [1] | outcome [2] | outcome [3] | outcome [4] | outcome [5] | outcome [6] | outcome [7] | outcome [8] | outcome [9] | outcome [10] | outcome [11] | outcome [12] | outcome [13] | outcome [14] | outcome [15] | outcome [16] | outcome [17]

CN1CCN(c2ccc(Cl)cc2NC(=O)/C=C/c2cccc(F)c2)CC1
active: potentiation [3] 11% | potentiation [15] 41.1%
inactive: outcome [1] | outcome [2] | outcome [4] | outcome [5] | outcome [6] | outcome [7] | outcome [8] | outcome [9] | outcome [10] | outcome [11] | outcome [12] | outcome [13] | outcome [14] | outcome [16] | outcome [17]

O=C(c1ccccc1)C1CCc2occc2C1=O (stereo not given)
inactive: outcome [1] | outcome [2] | outcome [3] | outcome [4] | outcome [5] | outcome [6] | outcome [7] | outcome [8] | outcome [9] | outcome [10] | outcome [11] | outcome [12] | outcome [13] | outcome [14] | outcome [15] | outcome [16] | outcome [17]

CC1(C)Cc2nc3oc4c(=O)n(CC(=O)Nc5ccccc5)cnc4c3cc2CO1
inactive: outcome [1] | outcome [2] | outcome [3] | outcome [4] | outcome [5] | outcome [6] | outcome [7] | outcome [8] | outcome [9] | outcome [10] | outcome [11] | outcome [12] | outcome [13] | outcome [14] | outcome [15] | outcome [16] | outcome [17]

O=S(=O)(NCCSc1nnc(-c2ccco2)n1-c1ccccc1)c1ccccc1
inactive: outcome [1] | outcome [2] | outcome [3] | outcome [4] | outcome [5] | outcome [6] | outcome [7] | outcome [8] | outcome [9] | outcome [10] | outcome [11] | outcome [12] | outcome [13] | outcome [14] | outcome [15] | outcome [16] | outcome [17]

CCOC(=O)c1sc2nc(CC(=O)OC)nc(NCc3ccc(F)cc3)c2c1C
inactive: outcome [1] | outcome [2] | outcome [3] | outcome [4] | outcome [5] | outcome [6] | outcome [7] | outcome [8] | outcome [9] | outcome [10] | outcome [11] | outcome [12] | outcome [13] | outcome [14] | outcome [15] | outcome [16] | outcome [17]

O=[N+]([O-])c1ccc(S(=O)(=O)NCCCc2ccccc2)cc1
inactive: outcome [1] | outcome [2] | outcome [3] | outcome [4] | outcome [5] | outcome [6] | outcome [7] | outcome [8] | outcome [9] | outcome [10] | outcome [11] | outcome [12] | outcome [13] | outcome [14] | outcome [15] | outcome [16] | outcome [17]

Clc1ccc(Cl)c(OCCCCN2CCNCC2)c1
inactive: outcome [1] | outcome [2] | outcome [3] | outcome [5] | outcome [6] | outcome [7] | outcome [8] | outcome [9] | outcome [10] | outcome [11] | outcome [12] | outcome [13] | outcome [14] | outcome [16] | outcome [17]
active: potentiation [4] 13% | potentiation [15] 6.61%

c1coc(CN=C2NC(=NCc3ccco3)c3ccccc32)c1
inactive: outcome [1] | outcome [2] | outcome [3] | outcome [4] | outcome [7] | outcome [8] | outcome [9] | outcome [11] | outcome [12] | outcome [13] | outcome [15] | outcome [16] | outcome [17]
active: inhibition [5] 98% | inhibition [6] 49% | inhibition [10] 47.5% | inhibition [14] 35.3%

Cc1cc(Nc2ccc3c(c2)OCCO3)c2cc(Cl)ccc2n1
inactive: outcome [1] | outcome [2] | outcome [3] | outcome [4] | outcome [5] | outcome [6] | outcome [7] | outcome [8] | outcome [9] | outcome [10] | outcome [11] | outcome [12] | outcome [13] | outcome [14] | outcome [15] | outcome [16] | outcome [17]

CN(C)CCCNc1ncnc2c1cnn2-c1ccccc1
active: potentiation [3] 16% | potentiation [4] 17% | potentiation [15] 28.6%
inactive: outcome [1] | outcome [2] | outcome [5] | outcome [6] | outcome [7] | outcome [8] | outcome [9] | outcome [10] | outcome [11] | outcome [12] | outcome [13] | outcome [14] | outcome [16] | outcome [17]

CN(C)CCCNc1ncnc2c1cnn2Cc1ccccc1Cl
inactive: outcome [1] | outcome [2] | outcome [3] | outcome [5] | outcome [6] | outcome [7] | outcome [8] | outcome [9] | outcome [10] | outcome [11] | outcome [12] | outcome [13] | outcome [14] | outcome [16] | outcome [17]
active: potentiation [4] 15% | potentiation [15] 19.8%
